The source of these data is PubChem BioAssay (Tox21).

The nature of experiment [1]: qHTS assay to identify small molecule agonists of the androgen receptor (AR) signaling pathway in the presence of an antagonist - cell viability counter screen (AID 1259379). Note: nearly all actives have a fitted effect of over 25% in size. Note: potency is the fitted concentration of half-maximal effect. The procedure, abridged:
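Cytotoxicity is assessed by CellTiter-Fluor in MDA-kb2 cells carrying an MMTV-driven luciferase reporter. Cells receive 3.0uM nilutamide plus compounds at 15 concentrations and incubate 16 hr at 37C without CO2 before fluorescence reading.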

The nature of experiment [2]: qHTS assay to identify small molecule agonists of the estrogen receptor beta (ER-beta) signaling pathway - cell viability counter screen (AID 1259380). Note: potency is the fitted concentration of half-maximal effect; nearly all actives have a fitted effect of over 30% in size. The method in brief: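 Cytotoxicity is measured in parallel with the reporter screen: after 16 hr compound exposure at 37C and a 2 hr LiveBLAzer step, CellTiter-Glo is added to the same ER-beta-UAS-bla HEK293T wells and luminescence read after 30 min.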

Experiment [3] has as its target Estrogen receptor (Homo sapiens) (UniProt P03372). Put plainly: qHTS assay to identify small molecule agonists of the estrogen receptor alpha (ER-alpha) signaling pathway in the presence of an antagonist (AID 1259383; calls by dose curve; note: nearly all actives have a fitted effect of over 15% in size; note: potency is the fitted concentration of half-maximal effect; for activation: top concentration of the series differs between compounds). The method in brief: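 Agonist-mode confirmation in the presence of the ER antagonist ICI-182,780 at 10.0nM final. Breast-derived VM7Luc4E2 reporter cells were exposed to compounds for 22hr, and ERE-driven luciferase was quantified by luminescence.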

Experiment [4] can be described thus: qHTS assay to identify small molecule agonists or antagonists of the thyroid stimulating hormone receptor (TSHR) signaling pathway - wild type cell line counter screen (AID 1259384; calls by dose curve). The method in brief: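 Wild-type HEK293 cells were plated 18 h at 37 C/5% CO2, pin-dosed with compound plus Ro20-1724 medium, held 30 min at room temperature, then given cAMP-d2 and anti-cAMP-cryptate; fluorescence was read after 1 h. Fifteen concentrations, triplicate.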

For experiment [5], the target named is Thyrotropin receptor (Homo sapiens) (UniProt P16473). The experiment in a line: qHTS assay to identify small molecule antagonists of the thyroid stimulating hormone receptor (TSHR) signaling pathway (AID 1259385; calls by dose curve; note: nearly all actives have a fitted effect of over 20% in size; note: potency is the fitted concentration of half-maximal effect). The procedure, abridged: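 TSHR-HEK293 cells were plated and held 18 h at 37C/5% CO2, then given compound plus Ro20-1724 and stimulated with TSH at 1.5 ng/mL final. After 30 min at room temperature, cAMP was detected with cAMP-d2/anti-cAMP-cryptate (1 h) by fluorescence.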
Sequence of Thyrotropin receptor (Homo sapiens) (P16473 whole entry, looked up): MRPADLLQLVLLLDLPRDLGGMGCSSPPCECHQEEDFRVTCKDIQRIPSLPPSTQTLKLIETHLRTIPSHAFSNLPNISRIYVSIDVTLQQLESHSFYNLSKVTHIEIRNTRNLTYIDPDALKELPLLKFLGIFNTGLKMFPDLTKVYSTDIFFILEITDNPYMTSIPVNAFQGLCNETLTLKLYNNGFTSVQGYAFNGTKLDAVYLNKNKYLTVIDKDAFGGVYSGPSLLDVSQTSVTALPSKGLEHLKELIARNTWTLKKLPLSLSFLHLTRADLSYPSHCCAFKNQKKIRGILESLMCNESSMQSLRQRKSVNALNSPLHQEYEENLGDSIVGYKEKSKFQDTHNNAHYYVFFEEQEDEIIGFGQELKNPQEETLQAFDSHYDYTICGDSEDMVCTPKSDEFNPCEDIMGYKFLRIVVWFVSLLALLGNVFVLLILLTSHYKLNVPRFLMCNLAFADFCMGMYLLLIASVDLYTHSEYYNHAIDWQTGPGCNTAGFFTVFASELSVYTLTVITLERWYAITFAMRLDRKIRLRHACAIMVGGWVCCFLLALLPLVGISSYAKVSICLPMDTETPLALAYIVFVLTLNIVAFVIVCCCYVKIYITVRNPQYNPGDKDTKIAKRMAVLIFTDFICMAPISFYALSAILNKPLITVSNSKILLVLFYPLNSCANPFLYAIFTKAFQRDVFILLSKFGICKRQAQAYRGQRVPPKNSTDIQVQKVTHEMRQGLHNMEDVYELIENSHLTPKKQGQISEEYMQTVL

Experiment [6] can be described thus: qHTS assay to identify small molecule agonists of the estrogen receptor alpha (ER-alpha) signaling pathway in the presence of an antagonist - cell viability counter screen (AID 1259386).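 Note: cells exposed to compounds for 22 h at 37 °C before the viability read; nearly all actives have a fitted effect of over 30% in size.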 Note: potency is the fitted concentration of half-maximal effect. The procedure, abridged: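 Cytotoxicity was measured in parallel with the ERE-luciferase agonist screen, in the same wells. The cells were VM7Luc4E2, which endogenously express ER-alpha, and treatment was with compounds plus 10.0nM ICI-182,780 for 22hr.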

The target in experiment [7] is Progesterone receptor (Homo sapiens) (UniProt P06401). The experiment in a line: qHTS assay to identify small molecule antagonists of the progesterone receptor (PR) signaling pathway (AID 1346795; active = well fitted inhibition curve with a large enough effect in the signal ratio in the repeat runs, not every such curve was filed as active; the % refers to the signal ratio; note: potency is the fitted concentration of half-maximal effect). The procedure, abridged: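 Antagonist mode: compounds tested against 1 nM (final) promegestone stimulation in HEK293T cells expressing PR-UAS-bla reporter, 16 hr at 37C, 5% CO2; beta-lactamase activity detected via B/G FRET substrate after 2 hr at room temperature.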
Sequence of Progesterone receptor (Homo sapiens) (P06401 whole entry, looked up): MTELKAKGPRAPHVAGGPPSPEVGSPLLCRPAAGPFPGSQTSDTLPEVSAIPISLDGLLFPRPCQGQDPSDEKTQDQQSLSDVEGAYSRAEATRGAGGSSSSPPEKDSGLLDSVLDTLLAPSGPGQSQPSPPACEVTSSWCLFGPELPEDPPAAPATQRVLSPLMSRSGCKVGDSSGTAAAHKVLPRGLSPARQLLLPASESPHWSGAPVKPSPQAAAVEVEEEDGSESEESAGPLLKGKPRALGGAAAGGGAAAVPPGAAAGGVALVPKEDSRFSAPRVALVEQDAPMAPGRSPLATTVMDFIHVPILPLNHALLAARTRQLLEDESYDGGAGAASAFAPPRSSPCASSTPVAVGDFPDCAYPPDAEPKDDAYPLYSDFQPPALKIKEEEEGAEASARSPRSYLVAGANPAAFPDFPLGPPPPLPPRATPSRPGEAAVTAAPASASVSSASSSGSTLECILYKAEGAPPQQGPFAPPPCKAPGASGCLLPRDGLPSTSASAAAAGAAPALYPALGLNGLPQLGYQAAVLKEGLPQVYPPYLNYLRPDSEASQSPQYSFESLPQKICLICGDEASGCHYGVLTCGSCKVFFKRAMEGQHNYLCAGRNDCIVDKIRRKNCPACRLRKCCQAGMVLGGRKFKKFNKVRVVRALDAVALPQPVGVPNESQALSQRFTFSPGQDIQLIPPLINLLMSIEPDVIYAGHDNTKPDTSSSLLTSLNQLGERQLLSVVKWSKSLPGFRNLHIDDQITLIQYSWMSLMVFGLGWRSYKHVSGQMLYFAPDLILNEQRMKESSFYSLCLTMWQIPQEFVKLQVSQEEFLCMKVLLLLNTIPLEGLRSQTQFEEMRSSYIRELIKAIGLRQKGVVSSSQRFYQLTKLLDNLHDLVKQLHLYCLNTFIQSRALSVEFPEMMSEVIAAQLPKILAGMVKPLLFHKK

Experiment [8] is described as follows: qHTS assay to identify small molecule antagonists of the TGF-beta/Smad signaling pathway - cell viability counter screen (AID 1346824). Note: nearly all actives have a fitted effect of over 50% in size. Note: potency is the fitted concentration of half-maximal effect. The procedure, abridged:
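SBE-bla HEK 293T cells were plated overnight at 37 C, then given compounds in DMSO plus TGF-beta1 (added as 0.25 ng/mL solution) for 5 hr. After the bla read, CellTiter-Glo was added to the same wells and luminescence read after 30 min at room temperature.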

A short description of experiment [9]: qHTS assay to identify small molecule agonists of the TGF-beta/Smad signaling pathway - cell viability counter screen (AID 1346829). Note: top concentration of the series differs between compounds; nearly all actives have a fitted effect of over 45% in size. The method in brief:
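Cytotoxicity counter screen: CellTiter-Glo luminescence (30 min, room temperature) measured in the SBE-bla HEK 293T reporter wells after 5 hr compound treatment at 37 C and the 2 hr substrate step.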

Experiment [10] in a line: Caspase-3/7 induction in CHO-K1 cells by small molecules, qHTS cell viability counter screen (AID 1346979). Note: nearly all actives have a fitted effect of over 35% in size. Note: potency is the fitted concentration of half-maximal effect. The method in brief:
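Cytotoxicity counter screen run in parallel with the caspase-3/7 assay: CHO-K1 cells, 16hr compound treatment at 37C, then CellTiter-Fluor for 1hr before fluorescence reading.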

Experiment [11] deals with Progesterone receptor (Homo sapiens) (UniProt P06401). The experiment in a line: qHTS assay to identify small molecule agonists of the progesterone receptor (PR) signaling pathway (AID 1346784; calls by dose curve; note: nearly all actives have a fitted effect of over 30% in size). The method in brief: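 Cells (PR-UAS-bla HEK 293T, GripTite) were plated in assay medium containing 2% charcoal-stripped FBS and incubated 6 hr. Test compounds in DMSO were added for 16 hr at 37C. FRET substrate was then loaded for 2 hr at room temperature before fluorescence reading.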

A short description of experiment [12]: qHTS assay to identify small molecule agonists of the TGF-beta/Smad signaling pathway (AID 1346859; active = well fitted activation curve with a large enough effect in the signal ratio in the repeat runs, not every such curve was filed as active; the % refers to the signal ratio; note: series mostly up to about 77 µM). The procedure, abridged: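 Reporter line: HEK 293T with stably integrated SBE-controlled beta-lactamase. Compound exposure lasts 5 hr at 37 C and 5% CO2; substrate loading follows for 2 hr at room temperature, with emission read at 460 and 530 nm.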
Experiment [13] deals with Thyrotropin-releasing hormone receptor (Homo sapiens) (UniProt P34981). Put plainly: qHTS assay to identify small molecule antagonists of the thyrotropin-releasing hormone receptor (TRHR) signaling pathway (AID 1346877; active = well fitted inhibition curve with a large enough effect in the repeat runs, not every such curve was filed as active; note: series mostly up to about 51 µM). The method in brief: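 Antagonism is measured as suppression of the calcium response to 1 nM TRH in TRHR-HEK293 cells that have been dye-loaded for 2 h at 37 °C after overnight plating. Each compound is tested at 15 concentrations in triplicate.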
Sequence of Thyrotropin-releasing hormone receptor (Homo sapiens) (P34981 whole entry, looked up): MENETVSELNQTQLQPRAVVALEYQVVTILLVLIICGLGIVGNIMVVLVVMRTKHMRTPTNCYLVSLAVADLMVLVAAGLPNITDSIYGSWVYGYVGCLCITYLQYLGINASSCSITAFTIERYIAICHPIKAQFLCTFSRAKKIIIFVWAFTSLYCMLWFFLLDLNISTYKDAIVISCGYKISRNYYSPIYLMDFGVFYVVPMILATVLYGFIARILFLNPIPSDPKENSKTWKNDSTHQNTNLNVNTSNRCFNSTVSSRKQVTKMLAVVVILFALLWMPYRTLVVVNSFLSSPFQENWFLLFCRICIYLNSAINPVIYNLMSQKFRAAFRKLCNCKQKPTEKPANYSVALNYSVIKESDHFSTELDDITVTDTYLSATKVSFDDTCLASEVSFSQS

Experiment [14] shares this target. Put plainly: qHTS assay to identify small molecule agonists of the thyrotropin-releasing hormone receptor (TRHR) signaling pathway (AID 1346891; calls by dose curve;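 note: HEK293 cells expressing TRHR with calcium dye readout; series mostly up to about 58 µM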). The method in brief: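 Cells: TRHR-Hek293, seeded and incubated 18 h. Dye loading: 2 h at 37 °C. Compound added from DMSO stock by pin tool. Read-out: kinetic calcium fluorescence over 3 min.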
Experiment [15] in a line: Human pregnane X receptor (PXR) small molecule agonists, qHTS cell viability counter screen (AID 1346977). Note: nearly all actives have a fitted effect of over 50% in size. Note: potency is the fitted concentration of half-maximal effect. The method in brief: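 Cytotoxicity counter screen run in the same wells as the PXR luciferase assay, using PXR-Luc HepG2 cells in charcoal-stripped serum medium. Viability: CellTiter-Fluor fluorescence after 24hr compound treatment.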
Experiment [16] can be described thus: Caspase-3/7 induction in HepG2 cells by small molecules, qHTS assay (AID 1346978). Note: nearly all actives have a fitted effect of over 15% in size. The procedure, abridged:
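Wild-type HepG2 cells (2,000/well) were settled 5 h at 37 C, 5% CO2, then exposed to compounds in DMSO for 17 h. Caspase-3/7 activity was read by luminescence 30 min after adding Caspase-Glo 3/7 reagent at room temperature.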

Experiment [17] concerns the target Androgen receptor (Homo sapiens) (UniProt P10275). Put plainly: qHTS assay to identify small molecule agonists of the androgen receptor (AR) signaling pathway in the presence of an antagonist (AID 1259381; calls by dose curve; note: nearly all actives have a fitted effect of over 15% in size). The procedure, abridged:
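Agonist-mode confirmation screen: human MDA-kb2 cells stably expressing luciferase under an MMTV promoter bearing AR and GR response elements, co-treated with 3.0uM nilutamide (final). Luminescence measured after 16hr compound incubation.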

The nature of experiment [18]: qHTS assay to identify small molecule antagonists of the estrogen receptor beta (ER-beta) signaling pathway - cell viability counter screen (AID 1259382).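 Note: HEK293T cells carrying ER-beta-UAS-bla reporter stimulated with estradiol; series mostly up to about 92 µM; nearly all actives have a fitted effect of over 55% in size.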 The method in brief: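 Cytotoxicity counter screen multiplexed with the beta-lactamase antagonist assay: GripTite HEK293T ER-beta-bla cells were treated 16 hr with test chemicals in the presence of 1nM 17-beta-estradiol, and viability was measured by CellTiter-Glo.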

The nature of experiment [19]: qHTS assay to identify small molecule antagonists of the progesterone receptor (PR) signaling pathway - cell viability counter screen (AID 1346798). Note: series mostly up to about 92 µM; nearly all actives have a fitted effect of over 50% in size. The method in brief:
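Counter screen for cytotoxicity: viability of PR-UAS-bla HEK293T cells was measured with CellTiter-Glo luminescence following 16 hr compound exposure in the presence of R5020.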

Experiment [20] is described as follows: qHTS assay to identify small molecule agonists of the progesterone receptor (PR) signaling pathway - cell viability counter screen (AID 1346799; calls by dose curve; note: nearly all actives have a fitted effect of over 45% in size). The procedure, abridged: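 Cells (PR-UAS-bla HEK293T) are plated at 3,000/well in 2% charcoal-stripped FBS medium, rested 6 hr, dosed and incubated 16 hr at 37C. CellTiter-Glo is then added and luminescence measured after 30 min at room temperature.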

A number with no mark means an inactive call. Inconclusive results are not listed. Calls of active or inactive are those of the source. Unless noted, calls come from the whole dose curve; as a rule, active = well fitted curve in the direction sought with a large enough effect in the repeat runs; inconclusive = weak or mixed curves; inactive = no such curve, though single readings can be large; an effect the other way counts as inactive or inconclusive.

Sequence of Estrogen receptor (Homo sapiens) (P03372 whole entry, looked up): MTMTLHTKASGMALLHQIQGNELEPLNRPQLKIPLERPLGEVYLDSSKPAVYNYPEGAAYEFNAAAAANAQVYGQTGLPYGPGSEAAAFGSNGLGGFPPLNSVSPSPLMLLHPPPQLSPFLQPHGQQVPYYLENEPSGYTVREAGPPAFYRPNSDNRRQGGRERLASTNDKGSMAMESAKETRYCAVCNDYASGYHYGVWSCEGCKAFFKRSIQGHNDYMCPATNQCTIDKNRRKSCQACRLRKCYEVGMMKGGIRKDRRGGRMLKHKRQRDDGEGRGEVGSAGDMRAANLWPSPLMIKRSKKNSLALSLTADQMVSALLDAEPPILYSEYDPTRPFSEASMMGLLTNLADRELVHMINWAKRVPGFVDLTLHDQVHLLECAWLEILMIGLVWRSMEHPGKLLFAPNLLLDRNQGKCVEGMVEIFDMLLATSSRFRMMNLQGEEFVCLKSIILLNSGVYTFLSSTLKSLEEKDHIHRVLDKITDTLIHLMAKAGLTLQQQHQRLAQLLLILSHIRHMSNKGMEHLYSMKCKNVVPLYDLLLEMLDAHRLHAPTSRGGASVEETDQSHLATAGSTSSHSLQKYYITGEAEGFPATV
Sequence of Androgen receptor (Homo sapiens) (P10275 whole entry, looked up): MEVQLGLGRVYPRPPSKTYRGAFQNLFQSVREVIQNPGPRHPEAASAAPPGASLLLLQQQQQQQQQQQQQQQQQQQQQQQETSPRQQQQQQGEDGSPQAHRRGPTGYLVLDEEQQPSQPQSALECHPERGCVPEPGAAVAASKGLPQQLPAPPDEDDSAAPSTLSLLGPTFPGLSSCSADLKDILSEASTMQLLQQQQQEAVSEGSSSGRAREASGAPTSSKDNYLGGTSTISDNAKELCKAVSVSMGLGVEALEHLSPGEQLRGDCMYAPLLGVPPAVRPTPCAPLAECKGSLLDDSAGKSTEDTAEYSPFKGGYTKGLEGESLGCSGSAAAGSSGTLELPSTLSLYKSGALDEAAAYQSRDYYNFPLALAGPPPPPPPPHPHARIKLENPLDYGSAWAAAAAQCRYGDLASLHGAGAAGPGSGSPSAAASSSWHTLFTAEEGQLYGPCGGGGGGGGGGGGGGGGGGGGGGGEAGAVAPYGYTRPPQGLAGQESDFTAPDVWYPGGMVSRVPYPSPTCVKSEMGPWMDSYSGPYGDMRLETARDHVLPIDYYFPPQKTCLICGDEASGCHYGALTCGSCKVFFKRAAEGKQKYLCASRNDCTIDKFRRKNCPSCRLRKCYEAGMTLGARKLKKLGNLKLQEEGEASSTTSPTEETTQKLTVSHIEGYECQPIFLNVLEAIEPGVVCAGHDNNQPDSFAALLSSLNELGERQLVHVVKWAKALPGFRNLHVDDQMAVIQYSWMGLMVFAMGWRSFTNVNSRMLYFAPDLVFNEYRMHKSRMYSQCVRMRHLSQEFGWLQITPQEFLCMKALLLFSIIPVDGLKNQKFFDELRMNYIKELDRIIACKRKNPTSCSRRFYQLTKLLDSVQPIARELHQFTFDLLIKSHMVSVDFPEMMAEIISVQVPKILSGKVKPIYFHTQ

For the compound `CCCCCCCCOC(=O)c1cc(O)c(O)c(O)c1`, the Potency in experiment [1] is 17.2 µM (active); in [2], 68.6 µM (active); in experiment [6], 54.5 µM (active); in experiment [7], 30.6 µM (active); in experiment [10], 1.09 µM (active). For the same compound, the Potency result in [3], in experiment [4], in experiment [5], in [8] and in [9] was “inactive” throughout.

As to `S=C1NC=NC2N=CNC12` (configuration not stated), the Potency entry in experiment [1], in [4], in experiment [5], in experiment [6], in [13] and in experiment [14] was “inactive” each time. Also, the Potency result in experiment [15] and in experiment [16] was “inactive” each time. Besides, the Potency in experiment [2] is 3.44 µM (active); in [8] it was 3.47 µM (active). The result in experiment [11] and in experiment [12] was inactive.

For `CC(C)(C)C1=CC(=O)C(C(C)(C)C)=CC1=O`, the Potency entry in experiment [1], in [17], in [18], in [4], in experiment [5] and in experiment [6] was “inactive” each time. Moreover, the Potency entry in [19], in [20], in experiment [8], in experiment [9], in experiment [13] and in [14] was “inactive” each time. Moreover, the Potency result in [15] and in experiment [16] was “inactive” each time. Further, the call in experiment [11] and in experiment [12] was inactive.

Regarding `CC(C)c1ccc2sc3ccccc3c(=O)c2c1`, the Potency entry in [1], in [18], in experiment [4], in experiment [6], in experiment [19] and in experiment [20] was “inactive” in each case. Besides, the Potency result in experiment [8], in [9], in experiment [15], in [16] and in [10] was “inactive” in each case. The Potency in experiment [3] is 1.37 µM (active); in experiment [5], 54.5 µM (active). Also, the compound was called inactive in experiment [11].

With `Nc1ccc(Oc2cccc(Oc3ccc(N)cc3)c2)cc1`, the Potency result in experiment [1], in [18], in experiment [3], in experiment [4], in experiment [5] and in experiment [6] was “inactive” throughout. Moreover, the Potency result in experiment [8], in [9], in experiment [13], in experiment [14], in [15] and in experiment [16] was “inactive” throughout. For the same compound, the Potency result in experiment [10] is “inactive”. Besides, the call in experiment [11] and in experiment [12] was inactive. In experiment [7], the Potency is 30.6 µM (active).

With `O=C(Nc1ccccc1)c1cc(Cl)ccc1O`, the Potency is 13.7 µM (active) in experiment [1]; 15.4 µM (active) in experiment [6]; 24.3 µM (active) in [7]; 12.2 µM (active) in [15]; 17.2 µM (active) in [10]. Besides, the Potency result in [18], in experiment [3], in experiment [4], in [5], in experiment [13] and in experiment [14] was “inactive” in each case. Moreover, the Potency result in [16] was “inactive”. The outcome in experiment [12] was inactive.

Consider `Clc1nc(C(Cl)(Cl)Cl)c(Cl)c(Cl)c1Cl`, for which the Potency in experiment [1] is 21.7 µM (active); in experiment [2], 8.63 µM (active); in experiment [10], 30.6 µM (active). Also, the Potency entry in experiment [3], in experiment [4], in [6], in experiment [20], in [8] and in experiment [9] was “inactive” in each case. The Potency entry in [13] and in experiment [14] was “inactive” throughout. The call in experiment [11] and in experiment [12] was inactive.

On to `CCCCCCCCCCCCCCCCC(C(=O)O)C(O)(CC(=O)O)C(=O)O` (configuration not stated), for which the Potency entry in [1], in experiment [17], in experiment [18], in experiment [3], in experiment [4] and in experiment [5] was “inactive” throughout. In addition, the Potency entry in [6], in experiment [7], in experiment [19], in experiment [8], in experiment [9] and in experiment [13] was “inactive” each time. Moreover, the Potency entry in experiment [14], in experiment [15], in [16] and in [10] was “inactive” throughout. Besides, the compound was classed as inactive in experiment [11] and in experiment [12].
